Experimental data published in PubChem BioAssay (EPA / NIEHS).
Activity calls are given as the source filed them. Rule for the calls: active = hit-call score of the fitted dose curve at least 0.9, where 1 is the maximum; inactive = score below 0.9.

What was measured:
[1] = read-out: Monocyte Chemoattractant Protein-1 (MCP1), CCL2 (gene 6347); experiment: BSK_SAg_MCP1: BioMAP Diversity Plus: SAg Assay for Monocyte Chemoattractant Protein-1 (MCP1) Biomarker Activity (AID 2283090); conditions: primary human HUVEC with PBMC; actives raise or lower the signal
Summary of the method: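 Values derive from bidirectional fitting of ELISA-measured MCP1 against DMSO controls. Readings were taken 24 h after dosing human vascular endothelial cells co-cultured with peripheral blood mononuclear cells under superantigen stimulation.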

[2] = read-out: E-selectin (Homo sapiens) (UniProt P16581); experiment: BSK_SAg_Eselectin: BioMAP Diversity Plus: SAg Assay for Eselectin Biomarker Activity (AID 2283091); conditions: primary human HUVEC with PBMC; actives raise or lower the signal
Summary of the method: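 Endpoint values derive from bidirectional fitting relative to DMSO, using ELISA-measured E-selectin in a human vascular co-culture (umbilical vein endothelium plus PBMC) sampled 24 h after dosing.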

[3] = read-out: Monokine induced gamma interferon (MIG), CXCL9 (gene 4283); experiment: BSK_SAg_MIG: BioMAP Diversity Plus: SAg Assay for Monokine induced gamma interferon (MIG) Biomarker Activity (AID 2283092); conditions: primary human HUVEC with PBMC; actives raise or lower the signal
Summary of the method: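 Endothelial cells and PBMC were co-cultured, exposed to test chemicals, and sampled 24 h later. MIG was measured by ELISA, and responses were fitted in both directions relative to DMSO.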

[4] = BSK_SAg_PBMCCytotoxicity: PBMC Cytotoxicity Assessment in the BioMAP Diversity Plus: SAg Assay (AID 2283093); conditions: primary human HUVEC with PBMC;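 note: fitted both ways against DMSO so a hit may be loss or gain of signal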;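 for AC50: PBMC superantigen activated with SEB plus TSST-1 one hour after compound addition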
Summary of the method: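 PBMC viability by Alamar Blue reduction, fluorescence read at 546/580 nm after 6 h dye exposure. Cells were dosed 1 h before SEB plus TSST-1 activation (20 ng/mL final each), then held 90 h; endothelial/PBMC human co-culture.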

[5] = read-out: Interleukin-8 (IL8), CXCL8 (gene 3576); experiment: BSK_SAg_IL8: BioMAP Diversity Plus: SAg Assay for Interleukin-8 (IL8) Biomarker Activity (AID 2283094); conditions: primary human HUVEC with PBMC; actives raise or lower the signal
Summary of the method: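 Primary human endothelial cells with PBMC, exposed 24 h; IL-8 determined by ELISA, analysed bidirectionally relative to DMSO.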

[6] = BSK_SAg_Proliferation: Cell Proliferation Assessment in the BioMAP Diversity Plus: SAg Assay (AID 2283095); conditions: primary human HUVEC with PBMC;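 note: relative cell number as total protein by SRB absorbance in sub-confluent culture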
Summary of the method: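 A human primary co-culture of umbilical vein endothelium and blood mononuclear cells receives compound; relative cell number is quantified at 96 h by SRB staining and 560 nm absorbance, with DMSO-referenced bidirectional curve fitting.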

[7] = BSK_SAg_SRB: Viability Assessment in the BioMAP Diversity Plus: SAg Assay (AID 2283096); conditions: primary human HUVEC with PBMC;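 note: cells read one day after compound addition; hits may be either gain or loss of signal compared with DMSO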
Summary of the method: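 Compounds were added to a human vascular co-culture of umbilical vein endothelium and PBMC. After 24 h, parallel cultures were fixed with 10% TCA, stained with 0.1% sulforhodamine B and read at 560 nm. Gain or loss of signal was fitted relative to DMSO.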

Measured: AC50

Chain of E-selectin (Homo sapiens) (P16581 whole entry, looked up): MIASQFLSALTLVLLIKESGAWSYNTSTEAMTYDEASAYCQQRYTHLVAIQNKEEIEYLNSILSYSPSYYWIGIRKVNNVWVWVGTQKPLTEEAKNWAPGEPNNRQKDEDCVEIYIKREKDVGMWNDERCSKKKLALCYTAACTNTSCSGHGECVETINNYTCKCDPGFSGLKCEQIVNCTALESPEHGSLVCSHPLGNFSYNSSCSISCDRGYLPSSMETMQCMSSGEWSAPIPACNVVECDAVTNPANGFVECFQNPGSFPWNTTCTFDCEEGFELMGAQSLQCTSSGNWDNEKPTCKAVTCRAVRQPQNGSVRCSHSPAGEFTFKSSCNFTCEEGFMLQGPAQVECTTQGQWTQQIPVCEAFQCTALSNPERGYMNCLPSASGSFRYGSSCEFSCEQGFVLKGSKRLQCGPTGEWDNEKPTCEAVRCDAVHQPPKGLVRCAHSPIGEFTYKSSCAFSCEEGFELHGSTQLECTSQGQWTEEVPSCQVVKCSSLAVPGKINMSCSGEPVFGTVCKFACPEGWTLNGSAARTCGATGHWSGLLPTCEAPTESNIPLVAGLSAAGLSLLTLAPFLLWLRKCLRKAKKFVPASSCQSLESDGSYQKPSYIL

c1ccc2cc3ccccc3cc2c1
inactive: [1] | [2] | [3] | [4] | [5] | [6] | [7]

O=S(=O)(O)CCC(F)(F)C(F)(F)C(F)(F)C(F)(F)C(F)(F)C(F)(F)F
inactive: [1] | [2] | [3] | [4] | [5] | [6] | [7]

CCCCCOC(C)=O
inactive: [1] | [2] | [3] | [5] | [7]
active: [4] 30.3 µM | [6] 15.1 µM

CC(C)CC(C)O (configuration not stated)
inactive: [1] | [2] | [3] | [4] | [5] | [6] | [7]

FC(F)C(F)(F)COCC1CO1 (configuration not stated)
inactive: [1] | [2] | [3] | [4] | [5] | [6] | [7]

CC(=O)c1ccccc1
inactive: [1] | [2] | [3] | [4] | [5] | [6] | [7]

CCCCCCCCCCCCCCO
active: [1] 34.2 µM | [2] 36.3 µM | [3] 39.4 µM | [4] 30.3 µM | [5] 31.8 µM | [6] 27.7 µM | [7] 32.4 µM

Cn1c(=O)c2[nH]cnc2n(C)c1=O
inactive: [1] | [2] | [3] | [4] | [5] | [6] | [7]

c1ccc2ncccc2c1
inactive: [1] | [2] | [3] | [4] | [5] | [6] | [7]

NC(N)=O
inactive: [1] | [2] | [3] | [4] | [5] | [6] | [7]

Cc1ccc(S(=O)(=O)NC(=O)NN2CCCCCC2)cc1
inactive: [1] | [2] | [3] | [4] | [5] | [6] | [7]

COS(C)(=O)=O
inactive: [1] | [2] | [3] | [4] | [5] | [6] | [7]

FC(F)(F)C(F)(F)C(F)(F)C(F)(F)C(F)(F)C(F)(F)I
inactive: [1] | [2] | [3] | [4] | [5] | [6] | [7]

OCCNCCO
inactive: [1] | [2] | [3] | [4] | [5] | [6] | [7]

CC(C)CCCCCCOC(=O)C1CCCCC1C(=O)OCCCCCCC(C)C (configuration not stated)
inactive: [1] | [2] | [3] | [5] | [6] | [7]
active: [4] 3.51 µM

OC[C@H]1O[C@@H]2O[C@H]3[C@H](O)[C@@H](O)[C@@H](O[C@H]4[C@H](O)[C@@H](O)[C@@H](O[C@H]5[C@H](O)[C@@H](O)[C@@H](O[C@H]6[C@H](O)[C@@H](O)[C@@H](O[C@H]7[C@H](O)[C@@H](O)[C@@H](O[C@H]1[C@H](O)[C@H]2O)O[C@@H]7CO)O[C@@H]6CO)O[C@@H]5CO)O[C@@H]4CO)O[C@@H]3CO
inactive: [1] | [2] | [3] | [4] | [5] | [6] | [7]

Cc1cccc(O)c1C
inactive: [1] | [2] | [3] | [4] | [5] | [6] | [7]

O=C(O)c1ccc2c(c1)nc(C(=O)NC1CCN(C3CC3)CC1)n2Cc1cc(-c2ccc(Cl)s2)on1
inactive: [1] | [2] | [3] | [4] | [5] | [6] | [7]

OCc1ccccc1
inactive: [1] | [2] | [3] | [4] | [5] | [6] | [7]

O=C(O)c1cccc(C[C@@H]2COc3ccc(OCc4nc5cc(F)ccc5s4)cc3[C@@H]2O)c1
inactive: [1] | [2] | [3] | [4] | [5] | [6] | [7]

CCCCOC(=O)c1ccccc1
inactive: [1] | [2] | [3] | [4] | [5] | [6] | [7]
